# From the supplement of paper PMC5641865, “A screen for kinase inhibitors identifies antimicrobial imidazopyridine aminofurazans as specific inhibitors of the Listeria monocytogenes PASTA kinase PrkA” (The Journal of Biological Chemistry, 2017)
# ± gives the standard deviation of the averaged measurements.
# Tested on: Listeria monocytogenes 10403S
# Assay: growth inhibition relative to ceftriaxone-alone control; higher = stronger potentiation of ceftriaxone growth inhibition
# Details: 10 µM; ceftriaxone 1 ug/ml; 12 h
# 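Note: End-point A600 read in BHI broth at 37 °C with 2% DMSO, inhibition computed as (1 − OD with compound plus ceftriaxone ÷ OD with ceftriaxone only) × 100.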
row,Compound,growth inhibition [%]
1,CC[C@@H]1C(=O)N(C)c2cnc(Nc3ccc(C(=O)N[C@H]4CC[C@H](N5CCN(CC6CC6)CC5)CC4)cc3OC)nc2N1C(C)C [BI6727 (Volasertib)],56.9 ± 16
2,COc1ccc(-c2oc3ncnc(N)c3c2-c2ccc(NC(=O)Nc3cc(C(F)(F)F)ccc3F)cc2)cc1,-3.49 ± 7.6
3,Cn1c(=O)c(F)c(Nc2ccc(I)cc2F)c2c(=O)n(C[C@@H](O)CO)cnc21,23 ± 13
4,NS(=O)(=O)c1ccc(Nc2cc(-c3ccc(O)c(F)c3)n[nH]2)cc1,10.1 ± 4.6
5,COC(=O)Nc1nc2cc(Oc3ccc(NC(=O)Nc4cccc(Br)c4)cc3)ccc2[nH]1,-0.0344 ± 20
6,Nc1cc(C(F)(F)F)c(-c2cc(N3CCOCC3)nc(N3CCOCC3)n2)cn1,47 ± 35
7,CS(=O)(=O)CCNCc1ccc(-c2ccc3ncnc(Nc4ccc(OCc5ccccc5)c(C(F)(F)F)c4)c3c2)o1,-5.15 ± 0.36
8,Nc1ccc(-c2ccc3ncc4ccc(=O)n(-c5cccc(C(F)(F)F)c5)c4c3c2)cn1 [Torin 2],-20 ± 12
9,COc1cc(N2CCN(C(C)C)CC2)ccc1Nc1nc(Nc2ccc(F)cc2C(N)=O)c2cc[nH]c2n1,-11.9 ± 7
10,CC1(C)CC(n2cnc(-c3ccc(F)cc3)c2-c2ccnc(N)n2)CC(C)(C)N1,-11.4 ± 8.9
11,Oc1ccc(-c2nc(-c3ccc(F)cc3)c(-c3ccncc3)[nH]2)cc1,23.7 ± 32
12,Fc1cccc(COc2ccc(Nc3ncnc4sc(-c5ccco5)cc34)cc2Cl)c1,6.89 ± 3.7
13,FC(F)(F)c1ccc(/C=C/c2nc(COc3ccc(CCCCn4ccnn4)cc3)co2)cc1 [Mubritinib (TAK 165)],16.1 ± 6.1
